Source: PubChem
Rows were chosen to be rich in hits. Some 4.7% of all compounds tested hit in one or more screens of this group.
FBA Mtb inh = inhibits M. tuberculosis FBA enzyme | P9WQA3 | purified M. tuberculosis FBA, fluorescence read-out | inhibition, % at 1 µM | 360,000 compounds, 2.3% hits; in the data active means inhibition above about 27%
Target sequence (P9WQA3 whole entry, looked up): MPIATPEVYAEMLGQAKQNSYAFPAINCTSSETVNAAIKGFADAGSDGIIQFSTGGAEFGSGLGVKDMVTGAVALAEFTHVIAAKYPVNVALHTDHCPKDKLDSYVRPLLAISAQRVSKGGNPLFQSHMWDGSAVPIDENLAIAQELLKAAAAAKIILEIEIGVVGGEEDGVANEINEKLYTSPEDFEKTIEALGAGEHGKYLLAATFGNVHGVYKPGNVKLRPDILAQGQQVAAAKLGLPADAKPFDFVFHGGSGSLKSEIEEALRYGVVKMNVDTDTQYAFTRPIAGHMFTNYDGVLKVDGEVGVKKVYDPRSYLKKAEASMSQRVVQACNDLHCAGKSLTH
DUSP3 inh = inhibitors of human VHR1 phosphatase (DUSP3) | P51452 | recombinant VHR phosphatase, pNPP absorbance | inhibition, % at 13.3 µM | 290,000 compounds, 0.52% hits | AID 1654; in the data active means inhibition above about 50%
Target sequence (P51452 whole entry, looked up): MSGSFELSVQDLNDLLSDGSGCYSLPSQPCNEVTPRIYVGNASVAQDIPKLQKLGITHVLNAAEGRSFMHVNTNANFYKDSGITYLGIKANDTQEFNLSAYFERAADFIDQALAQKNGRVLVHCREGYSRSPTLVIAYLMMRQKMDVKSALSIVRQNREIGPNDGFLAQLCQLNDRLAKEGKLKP
GDH-TPI inh = counter-screen for M. tuberculosis FBA inhibitors: GDH-TPI coupled enzymes; GDH-TPI coupled enzyme counterscreen, NADH absorbance; inhibition, % at 4.8 µM; 360,000 compounds, 1.2% hits; AID 588335
3CLpro inhibitor = SARS-CoV 3CLpro protease inhibition | P0C6X7 | inhibition, % at 6 µM | AID 1706 | 290,000 compounds, 0.14% hits | recombinant SARS-CoV 3CLpro, quenched FRET peptide cleavage; in the data active means inhibition above about 12%
CCHF vOTU inh = blocks the CCHF virus ovarian tumor domain protease. CCHFV vOTU protease, Pep-AMC fluorescence. inhibition, % at 11.5 µM. 370,000 compounds, 0.55% hits
RecA intein inh = Mtb RecA intein splicing inhibition | P9WHJ3 | cell-free RecA intein splicing, fluorescence | inhibition, % (concentration not given with the values) | 290,000 compounds, 0.75% hits | AID 2221; in the data active means inhibition above about 30%
Numbers stand for hits; n = inactive; x = no result given; + = active, no number. Unless noted, no stated cut-off is given here; in the data, active means inhibition above about 30%; inactive means the rest.

SMILES	FBA Mtb inh	DUSP3 inh	GDH-TPI inh	3CLpro inhibitor	CCHF vOTU inh	RecA intein inh
O=C(N/N=C/c1ccc([N+](=O)[O-])cc1)c1ccc(NS(=O)(=O)c2cccs2)cc1	n	x	41	x	n	x
COc1ccc(CCNC(=O)c2c(O)c3ccccc3[nH]c2=O)cc1	n	58	n	n	n	n
COc1ccc(C(=O)OCC[N+]2(C)CCOCC2)cc1	n	52.7	n	n	n	n
O=C(C(=O)N1CCC(CNS(=O)(=O)c2ccc(F)c(F)c2)CC1)c1cc2ccccc2o1	x	x	x	x	n	x
COc1ccc(C(=O)N/N=C/c2sc(=O)n(Cc3cccc(C(=O)O)c3)c2Cl)cc1	n	n	36	n	n	n
CCN(CC)c1ccc(C(=C2C=CC(=[N+](CC)CC)C=C2)c2ccc(S(=O)(=O)O)cc2S(=O)(=O)[O-])cc1	n	x	n	x	n	x
COc1ccc2c(CC(=O)NCC3CCC(C(=O)O)CC3)cc(=O)oc2c1 (stereo unspecified)	133	n	n	n	n	n
CC(C)CCn1c(N)c(C(=O)NCc2cccs2)c2nc3ccccc3nc21	n	n	n	n	x	88.1
Cc1ccc(S(=O)(=O)c2nc(S(C)(=O)=O)sc2N2CCN(C)CC2)cc1	n	56	n	n	n	n
O=c1[nH]nc(N/N=C/c2ccc(Cl)cc2Cl)c(=O)[nH]1	n	n	38	n	n	n
Cc1c(NS(=O)(=O)c2cccs2)cccc1-c1nc2cccnc2s1	n	n	n	n	n	n
CC1CN(c2oc(-c3ccccc3Cl)nc2C#N)CC(C)O1 (stereo unspecified)	n	n	n	n	n	n
COc1cc2oc(=O)ccc2c(OC)c1CC(O)C(C)(C)O (stereo unspecified)	n	n	n	x	n	n
CC(C)(C)c1ccc(NC(=O)C2=CC=CN3CCS(=O)(=O)N=C23)cc1	n	x	n	x	n	x
CC(C)[C@H](NC(=O)N1CC(=O)Nc2ccccc21)C(=O)Nc1nccs1	n	n	n	n	n	n
O=C(Cn1cnc([N+](=O)[O-])n1)c1ccc(O)c(O)c1	n	n	n	n	n	n
c1ccc(-c2nc3c(ccc4ccccc43)[nH]2)nc1	n	n	33.3	n	n	n
O=C(N/N=C/c1cccc([N+](=O)[O-])c1)c1cc(-c2ccc3c(c2)OCO3)n[nH]1	n	51	n	n	n	n
CNc1oc(-c2ccc(Cl)cc2)nc1C#N	+	n	n	n	n	n
CCn1cc(/C=C(\NC(=O)c2ccc(C)cc2)C(=O)NCCCN2CCOCC2)c2ccccc21	n	n	41	n	n	n
Fc1ccc(Nc2c(-c3ccco3)nc3ccccn23)cc1	133.4	n	n	n	n	n
Cc1ccc2c(C)c3ccc4ccccc4c3c[n+]2c1	+	x	n	x	n	x
NC(=S)N/N=C/c1c(O)ccc2ccccc12	n	n	32	n	n	n
COc1ccc(N/C=C2\CCOC2=O)cc1	n	n	56.2	n	n	n
CCN1CCN(CCCNC(=O)c2ccc(NC(=O)C3=CSCCO3)cc2)CC1	n	52	n	n	n	n
SMILES	FBA Mtb inh	DUSP3 inh	GDH-TPI inh	3CLpro inhibitor	CCHF vOTU inh	RecA intein inh
O=C(CN1C(=O)NC(c2ccccc2)(c2ccccc2)C1=O)NCC(=O)Nc1ccc(F)cc1	n	x	n	x	n	x
CC1(C(=O)NCc2ccccc2)CN(S(C)(=O)=O)CC(=O)N1Cc1ccco1 (stereo unspecified)	x	x	x	x	n	x
Cc1nn2c(C)c(C(=O)Nc3ccccc3)cnc2c1C#N	n	51	n	n	n	n
Cc1ccc(S(=O)(=O)Nc2cc3c(cc2N2CCOCC2)n(C)c(=O)c(=O)n3C)cc1	n	n	32	n	n	n
O=P1(O)CC2=C(CC=CC2)C1	n	x	n	x	n	x
Cc1ccccc1-n1nc(C)c(N=O)c1N	113	n	n	n	n	n
O=C1NC(c2ccc(Cl)c([N+](=O)[O-])c2)Nc2ccccc21 (stereo unspecified)	n	n	n	n	n	n
COc1ccc(N2C(=O)C(C)C(Cc3ccc(C)cc3)C2=O)cc1 (stereo unspecified)	n	n	n	n	n	n
O=Cc1coc2ccc3ccccc3c2c1=O	n	55.5	n	n	n	n
CCOC(=O)Nc1nc(-c2ccc(F)cc2F)cs1	n	n	n	n	n	n
COCCNC(=O)c1cc2c(=O)n3cccc(C)c3nc2n1C	n	n	n	x	n	n
Cn1nc(C(=O)Nc2nc3ccc(S(C)(=O)=O)cc3s2)ccc1=O	n	n	61	n	n	n
O=C(Nc1ccc(F)cc1)C(c1cc2ccccc2o1)N1CCN(C(=O)c2ccco2)CC1 (stereo unspecified)	x	x	x	x	n	x
COc1cccc2sc(Nc3nc4ccc(NC(C)=O)cc4s3)nc12	89	n	n	n	n	n
O=C(c1ccc(COc2ccccc2Cl)o1)N1CCN(Cc2ccc3c(c2)OCO3)CC1	n	n	n	n	n	n
Cc1ccccc1S(=O)(=O)N1C(c2ccc(Cl)cc2)CC=C(C(=O)O)C1c1cccc(Cl)c1 (stereo unspecified)	x	x	x	x	n	x
CCCc1nc2oc3c(OC)ncnc3c2c2c1COC(C)(C)C2	n	n	n	n	n	n
O=C(Cc1ccccc1)N/N=C/c1ccc2c(c1)OCO2	n	n	n	n	n	n
O=C(COC(=O)/C=C/c1cccc(F)c1)Nc1cccc(S(=O)(=O)NC2=NCCCCC2)c1	n	x	n	x	n	x
COc1ccc(N2CCN(C3CCCN(S(=O)(=O)c4ccc(C)cc4C)C3)CC2)cc1 (stereo unspecified)	n	57	n	n	n	n
COc1ccccc1C(=O)N1CCC(Oc2cccnc2)CC1	x	x	x	x	n	x
C=CS(=O)(=O)N[C@@H](CSSC[C@H](NS(=O)(=O)C=C)C(=O)OC)C(=O)OC	x	x	x	x	n	x
Cc1ccc(NC2=C(Cl)C(=O)OC2OC(=O)c2ccc(C)cc2)cc1 (stereo unspecified)	n	n	n	n	n	n
Ic1ccc(N2CCN(Cc3c[nH]c4ncccc34)CC2)cc1	n	x	n	x	n	x
CCOC(=O)C[C@@H](C#N)NC(=O)[C@@H]1CCCN1C(=O)[C@@H](NC(=O)c1ccc(N)c(Cl)c1)C(C)(C)C	n	x	n	x	n	x
SMILES	FBA Mtb inh	DUSP3 inh	GDH-TPI inh	3CLpro inhibitor	CCHF vOTU inh	RecA intein inh
CC1CN(Cc2ccccc2)c2ccccc2NC1=S (stereo unspecified)	n	n	n	n	n	n
CN1C(=O)C2(N=c3ccccc3=N2)c2ccccc21	30.1	n	n	n	x	n
COc1ccc(-c2cc(C(F)(F)F)nc(SCC(=O)NCc3ccco3)n2)cc1OC	n	n	31	n	n	n
CCC1CCc2sc(C(=O)NCC(c3ccc(OC)cc3)N3CCCC3)cc2C1 (stereo unspecified)	n	x	n	x	n	n
CCOC(=O)[C@]12CCC=C1N(Cc1ccccc1)C(=O)[C@H](CC(=O)NCc1cccc(C(F)(F)F)c1)C2	x	x	x	x	n	x
Cc1ccccc1N1CCN(S(=O)(=O)c2ccc3c(c2)n(C)c(=O)c(=O)n3C)CC1	x	x	x	x	n	x
O=C(c1ccc(Cl)c(Cl)c1)N1CCC(=O)N(C(COCc2cccc(C(F)(F)F)c2)Cc2ccccc2)CC1 (stereo unspecified)	73	n	n	n	n	n
CN(CCOC(=O)CCCc1ccccc1)C1CN(Cc2cn(Cc3ccccc3F)nn2)S(=O)(=O)C1 (stereo unspecified)	x	x	x	x	n	x
